Assay outcomes (PubChem)
MCF10A rerep: inducers of DNA re-replication in MCF 10A breast cells. AID 624296. actives 2.9% (n = 350,000). MCF 10A DNA re-replication, Hoechst nuclear intensity, 48 h. Potency, µM (titrated, usually from 46.1 µM), for inactives: at the highest dose activity, positive = re-replication, usual class: activators; further: potency means the concentration at half of the fitted maximal effect; % of control where 0% means no effect; nearly all actives have a fitted effect of over 50% in size
BCR signal inh: inhibitors of chronic active B-cell receptor signaling; Potency, µM (series often up to 46.1 µM), for inactives: at the highest dose activity change, negative = inhibition, usual class: inhibitors; actives 0.05% (n = 340,000); AID 493014; ABC-DLBCL IkBa-CBG/CBR reporter, luminescence ratio, 4 h; active means well fitted inhibition curve with a large enough effect in the signal ratio, with a control signal flat, not every such curve was filed as active; inconclusive means small, poorly fitted or top-dose-only effect, or effect the other way, or a change in a side signal; the % refers to the signal ratio;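 further: potency means the concentration at half of the fitted maximal effect; plate controls were basal doxycycline-induced cells for no effect and cells given 10 µM MG132 for full effect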
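TMD8 ABC-DLBCL cells carrying doxycycline-inducible green luciferase fused to IkappaBalpha plus unfused red luciferase were exposed to compounds (up to 46 uM) for 4 hrs at 37C. Activity came from the overlap-corrected green/red luminescence ratio.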
DT40 TDP1 CPT: DT40-hTDP1 cell growth loss with CPT | Potency, µM (highest dose often 46.2 µM), for inactives: at the top dose activity change, negative = growth inhibition, hits mostly inhibitors | actives 12% (n = 420,000) | chicken DT40 Tdp1-/-;hTDP1 cells + 20 nM CPT, ATP luminescence, 48 h | AID 686979; further: potency means the concentration at half of the fitted maximal effect; on the % scale 0 is the no-effect control and ±100 the full control effect; nearly all actives have a fitted effect of over 55% in size
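Chicken DT40 Tdp1-/- cells complemented with human TDP1, 400 cells/well, exposed to compounds plus 20 nM camptothecin for at least 48 h at 37 C; viability read as ATP content by CellTiter-Glo luminescence.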
SW480 rereplic: DNA re-replication induction in SW480 cells; SW480 DNA re-replication, Hoechst DNA content imaging, 48 h; Potency, µM (doses to about 46.1 µM), inactives show at the top dose re-replication activation, most hits filed as activators; actives 1.8% (n = 340,000); further: potency means the concentration at half of the fitted maximal effect; % of control where 0% means no effect; nearly all actives have a fitted effect of over 55% in size
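First, 250 cells per well were seeded. Next, compound or vehicle (23 nL) was pinned in, plates sat 48 hr at 37 C. Finally Hoechst was added for 40 min before fluorescence scanning.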
TDP1 cell noCPT: qHTS for Inhibitors of human tyrosyl-DNA phosphodiesterase 1 (TDP1): qHTS in cells in absence of CPT; Potency, µM (doses to about 46.2 µM), without a hit: at the top dose activity change, negative = growth inhibition, hits mostly inhibitors; actives 15% (n = 420,000); DT40 Tdp1-/- hTDP1 cells, no CPT, ATP luminescence, 48 h; AID 686978, 2013; further: potency means the concentration at half of the fitted maximal effect; on the % scale 0 is the no-effect control and ±100 the full control effect; nearly all actives have a fitted effect of over 55% in size
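DT40 Tdp1-/-;hTDP1 cells, no CPT (DMSO vehicle only), 400 cells/well; compounds pin-transferred; ≥48 hr, 37 °C; CellTiter-Glo 30 min RT dark, luminescence read.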
IL1B secr inh: inhibitors of inflammasome signaling (IL-1 beta secretion); activity change, % at 57.5 µM; THP-1 LPS/ATP IL-1B secretion, AlphaLISA, 16 h; stronger effect = lower value; actives 4.7% (n = 360,000); in the data active means activity change below about -50%; inconclusive means mostly about -30% to -49%; further: on the % scale 0 is the no-effect control and ±100 the full control effect
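Secreted IL-1B measured by AlphaLISA bead assay after 16 h compound exposure of THP-1 cells; compounds (final up to 57.5 uM) added 1 h before LPS (250 ng/mL) and ATP (1.25 mM) stimulation; lower signal means less secretion.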
Starred values were filed as active, the others as inactive; i = inactive; ? = inconclusive; . = no result given; [ ] = another dose, or the depositor's remark. Only some compounds are listed: those with a hit (about 19% of all), similar ones and a draw of the others. Unless noted, the call rests on the fitted dose curve; in most records, active means well fitted curve in the direction sought with a large enough effect; inconclusive means small, poorly fitted or top-dose-only effect, or another doubt; inactive means no such curve, though single readings can be large; an effect the other way counts as inactive or inconclusive.

SMILES	MCF10A rerep	BCR signal inh	DT40 TDP1 CPT	SW480 rereplic	TDP1 cell noCPT	IL1B secr inh
CC(=O)c1ccc(N2CCN(C(=O)c3nn(Cc4ccccc4)c(=O)c4ccccc34)CC2)cc1	?	?	?	-46%[1.84 µM]	18µM*	18
Cc1cc2nc(-c3cccc(Br)c3)c(CC3CCCCC3)n2c(C)c1Br	.	.	-24%	.	?	0
O=c1oc2ccccc2c(O)c1/C=N/c1ncccn1	-3%	?	-13%	-10%	-10%	12
OCC1(Cc2ccc(Cl)cc2)CCN(CC2CC=CCC2)CC1 (stereo not drawn)	?	16%	29µM*	-4%	?	-62*
O=C(Nc1cnccn1)c1ccc(F)cc1Cl	11%	-2%	-16%	-1%	-20%	10
N#Cc1c(NCCN)nc(-c2ccccc2)c2c1CCCC2	?	?	?	?	?	-55*
Cc1ccc2c(c1)N(Cc1cccc(C#N)c1)C=NS2(=O)=O	0%	-6%	0%	-13%	?	-27
Cc1cc(/C=C2/C(=N)N3C(c4ccccc4)=CSC3=NC2=O)c(C)n1-c1ccccc1	?	?	13µM*	0%	13µM*	26
O=C(Nc1ccncc1)Nc1ccccc1Cl	-7%	?	?	-20%	?	0
Cc1cc(=O)[nH]c(SCC(=O)O)c1C#N	2%	5%	3%	-3%	0%	61
COc1ccc2ccccc2c1/C=N/Nc1ccc(Cl)c(C(=O)O)c1	?	?	5%	0%	-27%	36
Cn1c(=O)c2c(nc(NCc3ccccc3)n2Cc2ccccc2)n(C)c1=O	.	.	8.2µM*	.	4.1µM*	.
Cc1ccc(C)c(OCc2cc(C(=O)NC3CCOC(C)(C)C3)no2)c1 (stereo not drawn)	2%	-8%	-29%	-1%	-8%	0
COc1ccc(Cc2nc3ccc(C(=O)NCCCSC)cc3o2)cc1OC	-5%	?	?	-3%	?	0
COc1ccccc1N(C)S(=O)(=O)c1ccc(C(=O)Nc2cc(OC)c(OC)c(OC)c2)cc1	?	.	16µM*	?	12µM*	-17
CCCN1CCN(C(=O)c2ccc(S(=O)(=O)N(C)c3ccccc3OC)cc2)CC1	.	.	?	.	-4%	-7
Nc1nc(SCC(=O)N2CCCC2)[nH]c(=O)c1-c1ccccc1	0%[9.22 µM]	-2%	?	-2%[9.22 µM]	26µM*	15
Cc1ccccc1-c1csc(C(O)c2ccc(F)c(F)c2)n1 (stereo not drawn)	.	.	?	.	?	-26
CCCCN(C)CCNC(=O)C1CCCN(S(=O)(=O)c2ccc3c(c2)oc(=O)n3C)C1 (stereo not drawn)	.	.	-23%	.	-24%	.
COc1ccc(CCNC(=O)c2ccc3c(c2)N(Cc2ccccc2)C(=O)c2ccccc2S3=O)cc1OC (stereo not drawn)	.	.	16µM*	.	12µM*	.
COc1ccc(C(=O)C[n+]2cc(Br)cc(Br)c2)cc1	.	.	-5%	.	3%	.
Cc1cc(C)c2c(=O)cc(C(=O)Nc3ccc(S(=O)(=O)N(C)Cc4ccccc4)cc3)oc2c1	.	.	5.8µM*	.	?	.
O=C1CCCC/C=C\C[C@H](CC(=O)N(CCO)Cc2ccccc2)C(=O)N[C@@H](Cc2ccccc2)CO1	3%	1%	?	-10%	?	-19
CCOCCCNC(=O)C1CCN(c2cc(C)nc3c(-c4ccc(Cl)cc4)c(C)nn23)CC1	.	.	-12%	.	-13%	.
c1cc(-c2sc(-c3ccncc3)c(-c3ccncc3)c2-c2ccncc2)ccn1	-6%	-3%	?	14%	10µM*	.
SMILES	MCF10A rerep	BCR signal inh	DT40 TDP1 CPT	SW480 rereplic	TDP1 cell noCPT	IL1B secr inh
COc1ccc(Cl)cc1NC(=O)C(C)OC(=O)C1=NNC(=O)CC1 (stereo not drawn)	0%	3%	-13%	-1%	-16%	-4
CCCN1C(=O)C(O)(CC(=O)c2ccc3c(c2)OCCO3)c2ccccc21 (stereo not drawn)	-3%	5%	?	1%	?	-1
COc1cc(Cl)c(C)cc1NC(=O)c1cn(C2CCCC2)c(=O)c2c1c1ccccc1n2C	.	.	0.65µM*	.	?	.
O=C(NCCS(=O)(=O)NC1CCCC1)c1ccccc1	-10%	2%	5%	-240%	-4%	-5
COc1ccc(Cl)cc1-n1c(N)c(C(N)=O)sc1=S	4%	1%	16µM*	1%	21µM*	14
CCOc1ccc(N(CC(=O)NCC2CCCO2)S(=O)(=O)c2ccc(SC)cc2)cc1 (stereo not drawn)	-3%	13%	13µM*	-9%	-12%	-6
Cc1ccn2c(Nc3ccccc3)c(-c3ccccn3)nc2c1	16µM*	?	4.6µM*	?	2.6µM*	98
COc1ccc(NC(=O)CCc2nnc3n(Cc4ccccc4Cl)c(=O)c4ccccc4n23)cc1	.	.	3.3µM*	.	3.3µM*	.
Cc1cc(C(=O)NC2CCCN(Cc3ccc(Cl)cc3)C2)c(C)o1 (stereo not drawn)	?	0%	?	0%	?	3
CCCCn1c(SCC(=O)N2CCN(c3ccccc3)CC2)nc2ccsc2c1=O	?	?	12µM*	16%	?	-23
Cc1ccc(C)c(CN2CCC(CNC(=O)C(CC(C)C)N3Cc4ccccc4C3=O)CC2)c1 (stereo not drawn)	.	.	?	.	12µM*	.
COc1ccc(N2CCN(C(=O)CSc3nc4ccccc4nc3Cc3ccc(Cl)cc3)CC2)cc1	.	.	21µM*	.	?	.
O=C(CC1(O)C(=O)Nc2ccc(Br)cc21)c1ccccc1 (stereo not drawn)	.	.	?	.	26µM*	73
O=C(NCc1ccc2c(c1)OCO2)c1ccc(S(=O)(=O)N2CCCCC2)cc1	1%	?	-13%	-14%	-1%	-13
O=C(N/N=C/c1ccc[nH]1)c1cc2ccccc2cc1O	12%	?	?	?	?	41
COc1ccccc1N1CCN(C/C=C/c2ccc(N(C)C)cc2)CC1	.	5%	.	.	.	.
CNC(=S)N/N=C/c1cccc(OCc2ccccc2F)c1	16%	-19%	?	-5%	23µM*	-6
